For eleven compounds, Percent Effect results are on record in ChEMBL document CHEMBL3988442, “University of Dundee, Small-Polar-MMV Screening Library” (2021).

Holding throughout (set-up): scale not given: direction of the effect not stated beside the values
In test [1] the target is Protein translocase subunit SecA (Escherichia coli (strain K12)) (UniProt P10408). Briefly: Assay to Identify E. coli SecA ATPase Inhibitors. In kind it is functional. Conditions: 30 µM.
The target of test [2] is T1, Ubiquitin-activating enzyme e1, putative (Leishmania donovani (strain BPK282A1)) (UniProt E9BSI1).
T1 sequence (whole entry): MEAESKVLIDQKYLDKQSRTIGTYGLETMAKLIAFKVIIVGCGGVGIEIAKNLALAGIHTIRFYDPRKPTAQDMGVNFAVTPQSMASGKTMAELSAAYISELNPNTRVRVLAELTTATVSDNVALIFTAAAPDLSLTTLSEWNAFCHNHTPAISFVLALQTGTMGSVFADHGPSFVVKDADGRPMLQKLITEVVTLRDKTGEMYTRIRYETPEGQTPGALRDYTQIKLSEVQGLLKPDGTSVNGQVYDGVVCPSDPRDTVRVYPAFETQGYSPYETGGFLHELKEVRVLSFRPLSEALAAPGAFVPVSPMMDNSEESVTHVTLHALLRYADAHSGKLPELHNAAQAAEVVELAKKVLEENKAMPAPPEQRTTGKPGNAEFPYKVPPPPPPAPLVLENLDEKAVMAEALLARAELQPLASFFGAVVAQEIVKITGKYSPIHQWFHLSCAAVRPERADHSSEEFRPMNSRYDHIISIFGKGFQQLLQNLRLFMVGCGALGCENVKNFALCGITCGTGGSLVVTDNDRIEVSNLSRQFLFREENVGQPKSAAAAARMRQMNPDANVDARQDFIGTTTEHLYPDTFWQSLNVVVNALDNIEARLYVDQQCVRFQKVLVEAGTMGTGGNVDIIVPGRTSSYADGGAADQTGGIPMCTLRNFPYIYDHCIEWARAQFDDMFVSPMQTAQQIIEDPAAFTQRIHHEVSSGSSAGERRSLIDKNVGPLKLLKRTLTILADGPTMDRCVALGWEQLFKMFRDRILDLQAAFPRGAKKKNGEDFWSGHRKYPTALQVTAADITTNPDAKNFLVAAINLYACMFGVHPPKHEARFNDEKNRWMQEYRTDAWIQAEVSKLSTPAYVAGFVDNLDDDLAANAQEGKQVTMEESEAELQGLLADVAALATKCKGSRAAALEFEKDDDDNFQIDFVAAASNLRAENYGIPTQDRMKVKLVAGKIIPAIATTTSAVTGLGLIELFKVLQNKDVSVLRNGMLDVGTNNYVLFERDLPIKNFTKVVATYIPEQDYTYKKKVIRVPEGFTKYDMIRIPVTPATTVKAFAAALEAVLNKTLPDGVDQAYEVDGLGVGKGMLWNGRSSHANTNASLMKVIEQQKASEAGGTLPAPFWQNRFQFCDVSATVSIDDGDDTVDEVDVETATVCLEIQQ
In words: Leishmania donovani Ubiquitin Activating Enzyme (LdE1). The test is classed as functional. The following applies: 30 µM.

Test [3] concerns the target AMP-activated protein kinase, AMPK (Homo sapiens) (UniProt P54646+O43741+P54619+Q9UGJ0+Q9Y478+Q13131+Q9UGI9). In words: AMP-dependent Kinase enzyme assay. An in vitro enzyme assay that detects ADP turnover that is directly proportional to AMPK activity. This uses naive AMPK that is activated during the assay with MK-8722. The test is classed as functional. Conditions: 30 µM.

Test [4] addresses Sialic acid-binding Ig-like lectin 9 (Homo sapiens) (UniProt Q9Y336). Briefly: Hs-Siglec9 ALPHAscreen SOP 20170721. Conditions: 10 µM. A general note: Bead proximity is the source of the signal in Alpha formats.
Another test concerns Trypanosoma cruzi. In words: Trypanosoma cruzi phosphomannomutase and mannose-1-phosphate guanylyltransferase assay. In kind it is functional. Conditions: 10 µM.
Test [5] concerns the target T2, Arginase-2, mitochondrial (Homo sapiens) (UniProt P78540).
T2 sequence (whole entry): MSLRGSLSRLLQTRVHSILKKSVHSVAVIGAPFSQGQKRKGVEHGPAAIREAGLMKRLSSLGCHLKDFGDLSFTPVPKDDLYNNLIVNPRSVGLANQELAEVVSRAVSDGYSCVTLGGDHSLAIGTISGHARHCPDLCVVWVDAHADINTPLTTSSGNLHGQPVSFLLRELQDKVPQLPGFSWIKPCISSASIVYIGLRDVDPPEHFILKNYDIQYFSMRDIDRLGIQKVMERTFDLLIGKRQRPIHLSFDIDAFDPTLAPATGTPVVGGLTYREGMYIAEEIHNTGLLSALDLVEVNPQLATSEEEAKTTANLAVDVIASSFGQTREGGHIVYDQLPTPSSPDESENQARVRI
Briefly: in vitro enzyme assay to detect the production of urea directly proportional to the activity of Arginase II. Also: in the data most compounds retested in dose-response had high values. The test is classed as functional. Conditions: 33.3 µM.

For test [6], the target named is T3, Proteasome subunit beta (Trypanosoma cruzi) (UniProt O96673).
T3 sequence (whole entry): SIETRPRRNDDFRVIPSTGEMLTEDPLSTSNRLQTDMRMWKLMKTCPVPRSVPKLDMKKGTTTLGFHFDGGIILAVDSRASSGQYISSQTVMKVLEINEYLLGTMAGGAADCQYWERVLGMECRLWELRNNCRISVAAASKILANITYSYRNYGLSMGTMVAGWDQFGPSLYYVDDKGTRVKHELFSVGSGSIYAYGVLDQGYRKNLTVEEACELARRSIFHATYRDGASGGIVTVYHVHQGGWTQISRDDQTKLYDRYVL
In words: Trypanosoma cruzi proteasome chymotrypsin-like activity (TcProtChymo) assay. Also: in the data most compounds retested in dose-response had high values. In kind it is functional. Conditions: 9.37 µM.

The species named for a further test is Homo sapiens. In words: To identify inhibition of the IFN signalling (Jak-Stat) pathway via expression of an eGFP reporter gene under the control of an IFN-stimulated response element (ISRE) containing MxA promoter. Conditions: 30 µM. In kind it is functional. In general terms: A reporter such as luciferase makes a cellular process visible.
Test [7] addresses T4, Tyrosyl-tRNA synthetase, putative (Trypanosoma cruzi (strain CL Brener)) (UniProt Q4DSP6).
T4 sequence (whole entry): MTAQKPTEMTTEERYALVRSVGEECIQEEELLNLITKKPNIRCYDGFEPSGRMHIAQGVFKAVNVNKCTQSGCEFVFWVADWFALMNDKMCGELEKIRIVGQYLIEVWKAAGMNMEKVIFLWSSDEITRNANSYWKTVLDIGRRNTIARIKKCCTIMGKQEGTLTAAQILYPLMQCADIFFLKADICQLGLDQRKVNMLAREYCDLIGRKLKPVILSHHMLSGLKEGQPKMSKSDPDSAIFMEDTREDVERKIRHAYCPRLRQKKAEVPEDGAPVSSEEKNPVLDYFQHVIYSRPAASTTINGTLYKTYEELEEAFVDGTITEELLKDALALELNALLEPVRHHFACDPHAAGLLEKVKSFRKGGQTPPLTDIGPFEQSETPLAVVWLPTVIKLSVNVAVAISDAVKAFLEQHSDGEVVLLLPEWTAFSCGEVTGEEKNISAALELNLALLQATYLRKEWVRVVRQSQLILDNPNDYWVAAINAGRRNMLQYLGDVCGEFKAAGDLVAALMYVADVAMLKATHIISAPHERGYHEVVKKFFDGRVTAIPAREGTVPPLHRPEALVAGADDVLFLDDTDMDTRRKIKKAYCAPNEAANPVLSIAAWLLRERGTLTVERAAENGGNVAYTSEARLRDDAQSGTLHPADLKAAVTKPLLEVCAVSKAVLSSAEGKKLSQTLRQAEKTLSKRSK
In words: Trypanosoma cruzi tyrosyl tRNA synthetase (TcYRS) _High Tyrosine SOP. Also: in the data most compounds retested in dose-response had high values. The test is classed as functional. Conditions: 30 µM.

Test [8] deals with T4, Tyrosyl-tRNA synthetase, putative (Trypanosoma cruzi (strain CL Brener)). Briefly: Trypanosoma cruzi tyrosyl tRNA synthetase (TcYRS) SOP. The test is classed as functional. The following applies: 30 µM.
In test [9] the target is Chromo domain-containing protein 1 (Saccharomyces cerevisiae (strain ATCC 204508 / S288c) (Baker's yeast)) (UniProt P32657). Briefly: ScCHD-1 Enzyme Inhibition Assay. Also: in the data most compounds retested in dose-response had high values. The test is classed as functional. Conditions: 30 µM.
Chain of Chromo domain-containing protein 1 (Saccharomyces cerevisiae (strain ATCC 204508 / S288c) (Baker's yeast)) (P32657 whole entry, the tested form may be a part): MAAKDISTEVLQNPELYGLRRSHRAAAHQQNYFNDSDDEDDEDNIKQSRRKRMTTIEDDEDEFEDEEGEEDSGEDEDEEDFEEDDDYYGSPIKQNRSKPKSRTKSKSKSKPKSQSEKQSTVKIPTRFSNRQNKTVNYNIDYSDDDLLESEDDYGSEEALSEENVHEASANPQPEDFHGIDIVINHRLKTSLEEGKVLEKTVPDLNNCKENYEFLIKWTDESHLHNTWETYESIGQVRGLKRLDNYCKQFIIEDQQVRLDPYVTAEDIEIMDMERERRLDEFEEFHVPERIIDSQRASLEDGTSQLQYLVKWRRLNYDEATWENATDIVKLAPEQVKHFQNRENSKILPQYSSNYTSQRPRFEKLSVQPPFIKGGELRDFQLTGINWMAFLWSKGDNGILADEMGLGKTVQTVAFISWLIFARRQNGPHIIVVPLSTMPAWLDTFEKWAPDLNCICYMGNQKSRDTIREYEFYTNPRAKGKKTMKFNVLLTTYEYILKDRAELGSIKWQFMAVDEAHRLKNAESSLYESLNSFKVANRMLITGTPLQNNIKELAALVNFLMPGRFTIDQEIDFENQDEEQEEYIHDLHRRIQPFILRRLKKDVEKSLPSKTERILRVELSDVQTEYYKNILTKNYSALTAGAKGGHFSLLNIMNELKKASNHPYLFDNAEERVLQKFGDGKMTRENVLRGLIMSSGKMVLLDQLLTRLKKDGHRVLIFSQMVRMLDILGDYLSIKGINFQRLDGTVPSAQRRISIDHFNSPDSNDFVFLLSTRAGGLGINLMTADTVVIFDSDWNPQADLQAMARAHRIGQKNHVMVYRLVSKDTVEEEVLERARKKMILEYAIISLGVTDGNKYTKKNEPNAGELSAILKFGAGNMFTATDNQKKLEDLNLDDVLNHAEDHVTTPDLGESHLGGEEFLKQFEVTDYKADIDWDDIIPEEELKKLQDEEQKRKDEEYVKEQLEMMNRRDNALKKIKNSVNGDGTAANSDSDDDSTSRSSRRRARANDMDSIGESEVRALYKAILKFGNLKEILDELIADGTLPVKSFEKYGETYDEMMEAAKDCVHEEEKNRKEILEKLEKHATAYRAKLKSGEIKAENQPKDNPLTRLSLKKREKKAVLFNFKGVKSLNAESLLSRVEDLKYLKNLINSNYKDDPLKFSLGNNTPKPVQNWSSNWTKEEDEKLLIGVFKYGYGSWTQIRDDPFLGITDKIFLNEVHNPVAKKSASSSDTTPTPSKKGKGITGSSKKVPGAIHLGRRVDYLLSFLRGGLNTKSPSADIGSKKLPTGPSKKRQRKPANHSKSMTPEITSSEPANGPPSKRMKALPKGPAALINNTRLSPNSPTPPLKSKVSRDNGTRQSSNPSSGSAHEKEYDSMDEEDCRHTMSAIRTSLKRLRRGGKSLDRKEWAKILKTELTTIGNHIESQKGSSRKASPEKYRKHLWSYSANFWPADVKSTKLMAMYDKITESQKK

For some of these results: Measured potencies and affinities stand elsewhere.

Chain of Sialic acid-binding Ig-like lectin 9 (Homo sapiens) (Q9Y336 whole entry): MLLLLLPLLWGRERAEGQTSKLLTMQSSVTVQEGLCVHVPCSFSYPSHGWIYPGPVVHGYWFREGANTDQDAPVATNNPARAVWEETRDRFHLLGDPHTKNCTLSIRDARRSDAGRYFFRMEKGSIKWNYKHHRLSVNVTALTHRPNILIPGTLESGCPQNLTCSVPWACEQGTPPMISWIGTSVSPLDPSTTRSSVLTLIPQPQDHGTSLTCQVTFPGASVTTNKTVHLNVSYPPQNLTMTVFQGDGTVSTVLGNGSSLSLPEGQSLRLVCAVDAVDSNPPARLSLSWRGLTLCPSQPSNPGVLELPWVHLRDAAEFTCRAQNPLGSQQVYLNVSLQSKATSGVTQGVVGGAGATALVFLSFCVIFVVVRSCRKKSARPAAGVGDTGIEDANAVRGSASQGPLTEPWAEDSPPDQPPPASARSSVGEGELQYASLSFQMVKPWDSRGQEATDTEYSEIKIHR
Chain of Protein translocase subunit SecA (Escherichia coli (strain K12)) (P10408 whole entry): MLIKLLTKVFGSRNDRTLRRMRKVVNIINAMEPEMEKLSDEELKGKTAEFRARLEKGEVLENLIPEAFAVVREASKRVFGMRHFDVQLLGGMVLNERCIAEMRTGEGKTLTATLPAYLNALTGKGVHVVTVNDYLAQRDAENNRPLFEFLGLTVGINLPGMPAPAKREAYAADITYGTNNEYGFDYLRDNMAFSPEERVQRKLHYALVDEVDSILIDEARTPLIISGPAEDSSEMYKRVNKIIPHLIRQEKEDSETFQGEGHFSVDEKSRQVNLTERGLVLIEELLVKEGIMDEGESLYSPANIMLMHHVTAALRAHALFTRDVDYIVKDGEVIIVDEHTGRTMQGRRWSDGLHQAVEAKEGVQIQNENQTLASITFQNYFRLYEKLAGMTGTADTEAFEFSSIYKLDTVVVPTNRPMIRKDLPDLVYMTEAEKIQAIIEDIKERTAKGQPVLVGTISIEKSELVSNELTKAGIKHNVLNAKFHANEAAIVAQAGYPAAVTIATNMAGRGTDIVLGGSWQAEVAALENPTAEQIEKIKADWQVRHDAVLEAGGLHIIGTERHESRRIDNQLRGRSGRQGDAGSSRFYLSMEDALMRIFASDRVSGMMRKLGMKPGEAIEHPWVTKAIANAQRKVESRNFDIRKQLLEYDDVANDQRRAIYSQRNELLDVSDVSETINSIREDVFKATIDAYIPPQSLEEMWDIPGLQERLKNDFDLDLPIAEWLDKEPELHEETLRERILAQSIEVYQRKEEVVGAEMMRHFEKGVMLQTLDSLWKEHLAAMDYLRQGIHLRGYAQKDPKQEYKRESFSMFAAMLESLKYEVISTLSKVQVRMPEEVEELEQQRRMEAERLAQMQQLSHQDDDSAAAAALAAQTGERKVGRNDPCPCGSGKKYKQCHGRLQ

In the case of `Cc1n[nH]c(C)c1NC(=O)CN1CCc2c(nc(C3CC3)n2C)C1`, the Percent Effect in test [1] is -1.39%; in test [2], 20.8%; in [3], -6.42%; in test [4], -4.94%; in the test on Trypanosoma cruzi, -9.36%; in test [5], 0%. Besides, the Percent Effect was 10.6% in test [6]; 37.3% in the test filed under Homo sapiens; 3.88% in test [7]; 2.44% in test [8]; -7.54% in test [9].
Regarding `c1ccc(CCN2CCN(c3ccc4nncn4n3)CC2)nc1`, the Percent Effect is -3.09% in test [1]; 5.2% in test [2]; 9.47% in test [3]; 7.22% in test [4]; -4.49% in the test with Trypanosoma cruzi; 3.56% in [5]. For the same compound, the Percent Effect in [6] is 3.72%; in the test listed under Homo sapiens, 21.7%; in test [7] it was 2.91%; in test [8], 7.32%; in [9], -0.331%.
For the compound `Cc1ccc(NC2CCN(C(=O)COc3cccnc3)CC2)nn1`, the Percent Effect in test [1] is -5.07%; in test [2], 21.5%; in test [3] it was -3.6%; in [4], -4.99%; in the test with Trypanosoma cruzi it was -0.923%; in test [5] it was -1.94%. Moreover, the Percent Effect was 14.1% in test [6]; 12.9% in the test filed under Homo sapiens; 4.17% in test [7]; 15.2% in test [8]; -15.5% in test [9].
With `CCOCCC(=O)N1CCCC(c2ncc[nH]2)C1` (stereo unspecified), the Percent Effect in test [1] is -3.07%; in [2] it was 2.74%; in [3] it was -7.86%; in [4] it was -2.18%; in the test on Trypanosoma cruzi, -5.29%; in test [5], 6.36%. For the same compound, the Percent Effect in test [6] is 4.97%; in the test filed under Homo sapiens, 11.3%; in test [7], 2.15%; in test [8] it was 7.5%; in [9], -0.879%.
With `O=C1CC2(CCN(S(=O)(=O)C3CC3)C2)CN1c1cncnc1` (stereo unspecified), the Percent Effect in test [1] is 1.95%; in [2] it was 16%; in test [3] it was -1.36%; in [4], -1.59%; in the test on Trypanosoma cruzi, 1.54%; in [5], -50.7%. Moreover, the Percent Effect in test [6] was 9.74%; in the test filed under Homo sapiens it was 5.32%; in test [7], 6.25%; in test [8], 27.5%; in [9], -4.67%.
As to `CNS(=O)(=O)c1cccc(CNC(=O)c2c(C)oc(C)c2C)c1`, the Percent Effect is -3.91% in test [1]; 19% in [2]; 6.49% in test [3]; -6.49% in test [4]; 3.79% in the test on Trypanosoma cruzi; -1.07% in test [5]. The Percent Effect in [6] worked out at 18.4%; in the test listed under Homo sapiens, 7.61%; in test [7] it was 2.08%; in test [8] it was 15.2%; in test [9], 53.2%.
For `Cc1ccc(NC2CCN(C(=O)Cc3cccc(F)c3)CC2)nn1`, the Percent Effect in test [1] is -1.31%; in test [2], 21.6%; in test [3] it was -15.1%; in [4], 7.97%; in the test with Trypanosoma cruzi, 7.83%; in test [5], -12%. Further, the Percent Effect is 6.67% in test [6]; 6.31% in the test listed under Homo sapiens; 9.36% in test [7]; 28.4% in [8]; -10.9% in test [9].
As for `CSc1ncccc1C(=O)NCc1ccc(CS(=O)(=O)NC(C)C)cc1`, the Percent Effect is -2.86% in test [1]; 13.9% in test [2]; 2.75% in [3]; -0.901% in test [4]; -1.74% in the test with Trypanosoma cruzi; 3.23% in test [5]. Also, the Percent Effect in test [6] is 15.4%; in the test listed under Homo sapiens, 21.4%; in test [7], 2.08%; in test [8] it was 2.53%; in test [9] it was -26.4%.
As to `O=C(NCC1CCS(=O)(=O)C1)c1sccc1-c1ccc(F)cc1` (stereo unspecified), the Percent Effect in [1] was -4.74%; in test [2], -54%; in [3] it was -1.29%; in test [4], 24.1%; in the test on Trypanosoma cruzi it was 8.5%; in [5] it was 4.71%. Moreover, the Percent Effect in test [6] is 13.3%; in the test listed under Homo sapiens, 4.09%; in [7] it was 4.3%; in test [8], 18.5%; in test [9], 0.115%.
For the compound `COc1ncc(NC(=O)Nc2cc(C)ccc2OC)cn1`, the Percent Effect in test [1] was -9.27%; in test [2], 15.6%; in test [3], -6.73%; in test [4], -2.77%; in the test on Trypanosoma cruzi, 9.57%; in test [5], 0.645%. Besides, the Percent Effect was 15.3% in test [6]; 10.7% in the test listed under Homo sapiens; 3.17% in test [7]; 11.5% in test [8]; -7.83% in test [9].
For `CCn1c(C2CCCN(Cc3nccn3CCOC)C2)nn(C)c1=O` (stereo unspecified), the Percent Effect in test [1] is -0.824%; in test [2], 8.11%; in test [3], -5.71%; in test [4] it was 28.2%; with Trypanosoma cruzi, 3.03%; in [5], 32.5%. Besides, the Percent Effect was 3.69% in [6]; -44.6% in the test filed under Homo sapiens; 9.68% in test [7]; 18.5% in test [8]; -6.18% in test [9].
